Data published in ChEMBL document CHEMBL3988442, “University of Dundee, Small-Polar-MMV Screening Library” (2021).
The whole screen tested about 69,000 compounds, of which about 1,000 (1.4%) showed an effect of 50% or more. This excerpt belongs to a sample that is enriched for strong results.

Tested on: Leishmania donovani
Test: Leishmania intramacrophage assay
Type: functional, organism-based
Parameters: scale not given: in the data most compounds retested in dose-response had high values

CCn1nc2c(cc1=O)CN(Cc1coc(-c3ccccc3)n1)CC2
Percent Effect (30.3 µM, […]): 51.53%

Cc1ccc(-c2nc(CN3CCc4nn(C)c(=O)cc4C3)co2)cc1
Percent Effect (30 µM, 30.03 µM): 21.01%

Cn1nc2c(cc1=O)CN(Cc1coc(-c3ccccc3)n1)CC2
Percent Effect (30.3 µM, […]): 18.82%

Nc1cc2c(nn1)CCN(C(=O)CC1CCCCC1)C2
Percent Effect (30 µM): 25.14%

CCOC(=O)C1(Cc2ccccc2)CCCN(Cc2nccn2CC)C1 (centres undefined)
Percent Effect (30.3 µM, […]): 51.2%

CCOC(=O)C1(CCOC)CCCN(Cc2nccn2CC)C1 (centres undefined)
Percent Effect (30.3 µM, […]): -5.772%

CCOC(=O)C1(Cc2cccc(OC)c2)CCCN(Cc2ncc[nH]2)C1 (centres undefined)
Percent Effect (30.3 µM, […]): -0.9604%

CN(C)C(=O)CNC(=O)c1ccc(Cl)cc1F
Percent Effect (30 µM, 30.03 µM): -10.55%

Br.O=C(CN(C1=NCCCC1)c1ccccc1)c1ccccc1
Percent Effect (30 µM, 30.03 µM): -5.499%

Br.Cc1ccc(N(CC(=O)c2ccc(Br)cc2)C2=NCCCCC2)cc1
Percent Effect (30 µM, 30.03 µM): 57.51%

COc1ccc(CN(Cc2c[nH]cn2)CC2CCCO2)c(OC)c1.O=C(O)CC(O)(CC(=O)O)C(=O)O (centres undefined)
Percent Effect (30.3 µM, […]): 20.29%

Cc1noc(C)c1CN1CCc2ncnc(-c3cccnc3)c2CC1.O=C(O)C(F)(F)F.O=C(O)C(F)(F)F
Percent Effect (30.3 µM, […]): 26.97%

Cc1cc2c(N3CCC(N(C)Cc4cnn(C)c4)CC3)ncnc2s1
Percent Effect (30.3 µM, […]): 31.66%

Cc1cc2c(N3CCC(N(C)CCc4cnn(C)c4)CC3)ncnc2s1
Percent Effect (30.3 µM, […]): 2.228%

Cc1sc2ncnc(N3CCC(N(C)Cc4cnn(C)c4)CC3)c2c1C
Percent Effect (30.3 µM, […]): 50.06%

Cc1oc(C)c(C(=O)Nc2ccccn2)c1C
Percent Effect (30.3 µM, […]): 0.1995%

Cc1cc(N2CCc3c(ncn3C)C2)n2nc(C(F)(F)F)nc2n1
Percent Effect (30.3 µM, […]): 17.99%

CC1(c2ccccc2)CCCN(Cc2cncn2C2CC2)C1 (centres undefined)
Percent Effect (30.3 µM, […]): 33.62%

CC1(c2ccccc2)CCCN(Cc2cncn2C2CCCC2)C1 (centres undefined)
Percent Effect (30.3 µM, […]): 95.34%

COCCn1cncc1CN1CCCC(C)(c2ccccc2)C1 (centres undefined)
Percent Effect (30.3 µM, […]): -2.364%

Cc1ccc(C2(CN(C)Cc3c(C)nn(C)c3C)CCNCC2)nc1
Percent Effect (30.3 µM, […]): 37.1%

Cc1ccc(C2(CN(C)Cc3snnc3C)CCNCC2)nc1
Percent Effect (30.3 µM, […]): 37.33%

Cc1ccc(C2(CN(C)Cc3sccc3C)CCNCC2)nc1
Percent Effect (30.3 µM, […]): 56.47%

Cc1cccc(-c2noc(CN3CCCC(Cn4cncn4)C3)n2)c1 (centres undefined)
Percent Effect (30 µM, 30.03 µM): 23.08%

CC(C)c1cncnc1N1CC[C@H](N2CCOCC2)[C@H](CCCO)C1
Percent Effect (30.3 µM, […]): 26.26%

CCc1ccc(C2CC(=O)Nc3cc(OC)c(NS(C)(=O)=O)cc32)o1 (centres undefined)
Percent Effect (30.3 µM, […]): -14.18%

CCc1ccc(C2CC(=O)Nc3cc(NS(C)(=O)=O)ccc32)o1 (centres undefined)
Percent Effect (30.3 µM, […]): 14.16%

CCCC(=O)Nc1cc2c(cc1OC)NC(=O)CC2c1ccc(CC)o1 (centres undefined)
Percent Effect (30.3 µM, […]): 77.7%

Cc1cc(CN2CCN(Cc3cc(C#N)ccc3F)CC2)no1
Percent Effect (30.3 µM, […]): 28.56%

Cc1ccnc(OC[C@@]23CCO[C@@H]2CCN(c2ncc(F)cn2)C3)n1.O=C(O)C(F)(F)F
Percent Effect (30.3 µM, […]): 22.41%

CC(CN1CCCC1=O)NC(=O)c1cc(Cl)c2c(c1)OCO2 (centres undefined)
Percent Effect (30.3 µM, […]): -42.28%

O=C(N[C@@H]1CCNC[C@H]1O)c1ccc(F)c(Cl)c1
Percent Effect (30 µM, 30.03 µM): 13.21%

O=C(N[C@@H]1CCNC[C@H]1O)c1ccc(F)c(F)c1
Percent Effect (30.3 µM, […]): -28.62%

O=C(N[C@@H]1CCNC[C@H]1O)c1ccc(-c2ccc(F)cc2)cc1
Percent Effect (30.3 µM, […]): 72.82%
